Assay results taken from ChEMBL document CHEMBL4296183, “CO-ADD screening of NIH NCI Natural Product Set III” (2020).
For part of these data: Results with a measured potency or affinity are listed apart.

Tests used:
[1] = test system: Staphylococcus aureus; assay: Antibacterial activity against Staphylococcus aureus MRSA ATCC 43300 (CO-ADD:GP_020); MIC in CAMBH media using NBS plates, by Resazurin F(560/590); type: functional; conditions: Concentration 20 uM, ASSAY_TEST Inhibition of Bacterial Growth, detection method Resazurin, Fluorescence (ex560/em590), MEDIA CAMHB, plate type 384well, CORNING #3640, time 18 hr
[2] = test system: Acinetobacter baumannii; assay: Antibacterial activity against Acinetobacter baumannii ATCC 19606 (CO-ADD:GN_034); MIC in CAMBH media using NBS plates, by Resazurin F(560/590); type: functional; conditions: Concentration 20 uM, ASSAY_TEST Inhibition of Bacterial Growth, detection method Resazurin, Fluorescence (ex560/em590), MEDIA CAMHB, plate type 384well, CORNING #3640, time 18 hr
[3] = test system: Escherichia coli; assay: Antibacterial activity against Escherichia coli ATCC 25922 (CO-ADD:GN_001); MIC in CAMBH media using NBS plates, by Resazurin F(560/590); type: functional; conditions: Concentration 20 uM, ASSAY_TEST Inhibition of Bacterial Growth, detection method Resazurin, Fluorescence (ex560/em590), MEDIA CAMHB, plate type 384well, CORNING #3640, time 18 hr
[4] = test system: Klebsiella pneumoniae; conditions: Concentration 20 uM; ASSAY_TEST Inhibition of Bacterial Growth; detection method Absorption (OD600); MEDIA CAMHB; plate type 384well; NBS; CORNING #3640; time 18 hr
[5] = test system: Candida albicans; conditions: 20 µM
[6] = test system: Cryptococcus neoformans; conditions: Concentration 20 uM; ASSAY_TEST Inhibition of Fungal Growth; detection method Resazurin; Absorption (OD600-OD570); plate type 384well; NBS; CORNING #3640

Structure (SMILES)	Inhibition [1]	Inhibition [2]	Inhibition [3]	Inhibition [4]	Inhibition [5]	Inhibition [6]
OC1CN2CC[C@H](O)[C@@H]2C(O)[C@@H]1O (stereo not given in full)	-15.58%	-6.5%	3.63%	-1.47%	2.3%	-9.42%
CC(O)CCC(=O)c1ccoc1 (stereo not given)	-1.39%	-6.14%	1.51%	-0.54%	-0.15%	-5.46%
COc1c2c(c(CC=C(C)C)c3oc(=O)c(-c4ccc(O)cc4)c(O)c13)OC(C)(C)C=C2 [LONCHOCARPIC ACID]	25.18%	-13.6%	7.94%	-4.69%	-1.79%	-11.25%
C=C1C(=O)OC2C1CCC(C)C1(O)C=CC(=O)C21C (stereo not given)	-5.72%	-10.47%	2.36%	3.79%	-0.93%	-3.28%
C1CCC(NC2CCCCC2)CC1.COC1C(OC(=O)/C=C/C=C/C=C/C=C/C(=O)O)CCC2(CO2)C1C1(C)OC1CC=C(C)C (stereo not given)	16.49%	-13.86%	8.82%	-0.23%	9.6%	-7.96%
CC(=O)O[C@@H]1[C@@H](O)C2=C3[C@]4(C)[C@@H]1C(C)(C)C(=O)C[C@@H]4[C@]3(O)[C@H](OC(C)=O)[C@@]1(C[C@@H]1C)C2=O	17.09%	-6.85%	0.22%	10.98%	-0.55%	-8.42%
CC1CCC2C(C)C3C(CC4C5CC=C6CC(OC7OC(CO)C(O)C(OC8OC(CO)C(O)C(O)C8O)C7OC7OC(C)C(O)C(O)C7O)CCC6(C)C5CCC43C)N2C1.Cl (stereo not given)	-4.66%	-5.32%	-0.39%	4.14%	-2.24%	-10.4%
COc1ccc2c3c([nH]c2c1)[C@H](C=C(C)C)N1C(=O)[C@@H]2CCCN2C(=O)[C@@H]1C3 [FUMITREMORGIN]	-0.07%	0.14%	5.9%	-0.45%	1.52%	-5.88%
CC[C@H]1CN2CCc3cc(OC)c(OC)cc3[C@@H]2C[C@@H]1C[C@H]1NCCc2c1[nH]c1ccc(O)cc21 [TUBULOSINE]	2.68%	-12.49%	3.63%	-0.53%	2.67%	-8.19%
COc1ccc2c(c1O)-c1c(OC)c(OC)cc3c1C(C2)N(C)CC3 (stereo not given)	23.71%	2.34%	4.51%	6.13%	-0.15%	-10.21%
CC1CCC2C(C)C(=O)OC3OC4(C)CCC1C32OO4 (stereo not given)	7.59%	-3.18%	7.05%	14.85%	23.7%	-16.17%
CN1CCc2cc3c(cc2[C@H]1[C@@H]1OC(=O)c2c1ccc1c2OCO1)OCO3 [BICUCULLINE]	11.14%	-4.97%	3.43%	11.38%	-1.4%	-11.52%
COc1cccc2c1cc([N+](=O)[O-])c1c(C(=O)O)cc3c(c12)OCO3 [ARISTOLOCHIC ACID]	-13.97%	-2.12%	5.35%	-1.07%	8.48%	-6.51%
O=P1(N(CCCl)CCCl)NCCCO1 (stereo not given) [CYCLOPHOSPHAMIDE ANHYDROUS]	22.17%	-9.14%	1.21%	1.43%	-2.64%	-8.46%
COc1ccc2c(c1OC)CN1CCc3cc4c(cc3C1C2)OCO4 (stereo not given) [TETRAHYDROBERBERINE]	10.57%	-8.62%	7.87%	-2.26%	-1.05%	-13.18%
CCCCCC(O)C1C(=O)OC(C)C(O)/C=C/C=C/C=C/C=C/C=C(\C)C(O)C(O)C(O)CC(O)CC(O)CC(O)CC(O)CC1O (stereo not given)	-5.29%	1.14%	2.6%	3.06%	-5.54%	-5.55%
C[C@H]1CCC/C=C/[C@@H]2C[C@H](O)C[C@H]2[C@H](O)/C=C/C(=O)O1 [BREFELDIN A]	11.17%	-7.42%	11.85%	-5.16%	51.3%	-9.22%
CC(=O)OC(C)(C)/C=C/C(=O)[C@](C)(O)[C@H]1[C@H](O)C[C@@]2(C)[C@@H]3CC=C4[C@@H](C=C(O)C(=O)C4(C)C)[C@]3(C)C(=O)C[C@]12C [CUCURBITACIN E]	-16.96%	-9.18%	4.67%	-1.27%	-1.39%	-7.52%
CC[C@@]1(O)C(=O)OCc2c1cc1n(c2=O)Cc2cc3ccccc3nc2-1 [CAMPTOTHECIN]	9.46%	-0.94%	5.98%	5.61%	4.14%	-6.71%
CC1OC(=O)C2CC3CCCCC3C(/C=C/C3CCCC(C)N3C)C12 (stereo not given)	14.11%	-6.83%	5.85%	4.75%	0.31%	-10.1%
CC[C@](C)(O)C(=O)O[C@H]1C(=O)O[C@@H]2C[C@H]3C(C)=C[C@H](O)[C@@H](O)[C@]3(C)[C@H]3[C@@]4(O)OC[C@]32[C@@H]1[C@@H](C)[C@H]4O	12.34%	-9.38%	1.71%	10.36%	4.77%	-4.27%
COC1C(O)C(C)OC(OC2C(Oc3cccc4c(O)c5c(=O)oc6ccc(C)c7c(=O)oc(c34)c5c67)OC(C)C(O)C2O)C1O (stereo not given)	-17.7%	-6.91%	-0.53%	2.04%	-2.79%	-9.89%
CO[C@@H]1[C@H](O)CC[C@]2(CO2)[C@H]1[C@@]1(C)O[C@@H]1CC=C(C)C	4.97%	1.38%	4.31%	14.33%	4.27%	-4.91%
C=C1C(C)C2C(Cc3ccccc3)NC(=O)C23C(OC(C)=O)/C=C/C(C)(O)CC(C)C/C=C/C3C1O (stereo not given)	-5.72%	-9.16%	-0.68%	-1.52%	1.45%	-3.95%
CCC/C=C/C=C/C(=O)OC1/C(=C/C(=O)OC)CC2CC(C(C)O)OC(=O)CC(O)CC3CC(OC(C)=O)C(C)(C)C(O)(CC4C/C(=C/C(=O)OC)CC(/C=C/C(C)(C)C1(O)O2)O4)O3 (stereo not given)	15.23%	-8.5%	2.2%	8.82%	-7.78%	-7.31%
CC(C)(O)C1C2OC(=O)C1C1(O)CC3OC34C(=O)OC2C14C (stereo not given)	-15.24%	-3.06%	2.11%	1.65%	3.44%	-6.7%
COc1ccc(C(=O)O[C@H]2CC[C@@]3(C)[C@@H]4CC[C@H]5[C@]6(O)C[C@H](O)[C@@]7(O)[C@@H](CN8C[C@@H](C)CC[C@H]8[C@@]7(C)O)[C@]6(O)C[C@@]53OC24O)cc1OC	16.97%	-4.41%	7.62%	3.66%	-1.53%	-9.31%
CC12C(=O)C=CCC1=CCC1C2CCC2(O)C(=O)OC3(C)C4CC5(C)C(COC16OC23C5C6=O)C(=O)O4 (stereo not given)	21.05%	-16.5%	8.61%	-1.2%	-2.84%	-7.36%
CCN1C[C@]2(COC)[C@H](O)C[C@H](OC)[C@]34C1[C@H]([C@H](OC)[C@H]23)[C@]1(OC(C)=O)[C@H]2[C@@H](OC(=O)c3ccccc3)[C@](O)(C[C@H]24)[C@@H](OC)[C@@H]1O	12.16%	-8.01%	7.77%	3.92%	-0.67%	-9.39%
C=C1C(=O)O[C@@H]2C[C@@H](C)[C@@H]3C=CC(=O)[C@@]3(C)[C@@H](O)[C@H]12 [HELENALIN]	9.39%	-4.22%	4.79%	9.92%	2.42%	-2.82%
